# Source: PubChem BioAssay
# An excerpt weighted towards active compounds, which were near 3% of everything screened.
# TSG101-PTAP inh – qHTS Assay for Iinhibitors of HIV-1 Budding by Blocking the Interaction of PTAP/TSG101. Fluorescence polarization, FITC-PTAP peptide / Tsg101 binding. Potency, µM (doses to about 115 µM), for the others: at the top dose activity change, negative = inhibition, most hits filed as inhibitors. 340,000 tested, under 10 active. AID 493005, 2010; active = well fitted inhibition curve with a large enough effect in the main read-out, with a control signal flat, not every such curve was filed as active; inconclusive = small, poorly fitted or top-dose-only effect, or effect the other way, or a change in a side signal; inactive = no such curve, though single readings can be large or run the other way; note: % of control where 0% means no effect
#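 Compounds were pin-transferred onto Tsg101 binding domain (10 uM final) in HEPES pH 7.5 buffer, then FITC-PTAP peptide was added at 50 nM final. After 20 min at RT, polarization reported peptide displacement across a qHTS concentration series.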
# KAT2A inh – qHTS Assay for Inhibitors of GCN5L2; GCN5L2 HAT assay, ThioGlo1 CoA-SH fluorescence; 390,000 compounds, 0.21% hits; Histone acetyltransferase KAT2A (Homo sapiens), Q92830; AID 504327, 2011; Potency, µM (doses to about 58.9 µM), without a hit: at the highest dose activity change, negative = inhibition, hits mostly inhibitors; note: % is set by controls: 0 for no effect and ±100 for the full control effect
# Target sequence (Q92830 whole entry, looked up): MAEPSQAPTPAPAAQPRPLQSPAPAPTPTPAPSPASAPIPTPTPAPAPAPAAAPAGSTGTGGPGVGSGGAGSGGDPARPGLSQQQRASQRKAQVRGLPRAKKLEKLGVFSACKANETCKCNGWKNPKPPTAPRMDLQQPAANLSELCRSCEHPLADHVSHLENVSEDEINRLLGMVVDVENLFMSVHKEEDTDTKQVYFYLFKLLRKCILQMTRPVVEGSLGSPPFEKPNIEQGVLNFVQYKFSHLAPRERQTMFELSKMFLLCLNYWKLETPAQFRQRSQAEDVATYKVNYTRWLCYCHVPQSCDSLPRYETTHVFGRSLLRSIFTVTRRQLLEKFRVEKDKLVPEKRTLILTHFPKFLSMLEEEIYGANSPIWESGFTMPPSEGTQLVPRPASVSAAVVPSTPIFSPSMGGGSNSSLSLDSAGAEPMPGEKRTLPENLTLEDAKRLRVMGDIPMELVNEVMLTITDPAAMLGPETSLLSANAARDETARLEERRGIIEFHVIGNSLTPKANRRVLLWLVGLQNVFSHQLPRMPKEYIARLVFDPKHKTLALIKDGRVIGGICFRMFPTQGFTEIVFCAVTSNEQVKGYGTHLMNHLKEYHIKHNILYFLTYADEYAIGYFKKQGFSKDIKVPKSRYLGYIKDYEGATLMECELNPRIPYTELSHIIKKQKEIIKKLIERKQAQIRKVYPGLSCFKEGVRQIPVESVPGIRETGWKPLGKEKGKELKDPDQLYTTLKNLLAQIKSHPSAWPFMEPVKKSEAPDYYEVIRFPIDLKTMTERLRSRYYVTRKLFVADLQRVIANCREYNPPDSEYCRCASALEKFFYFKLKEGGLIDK
#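 Preincubate 20nM GCN5L2 with compound 15 min, RT → add 50uM ThioGlo1 + 75uM H3(1-25) + 70uM acetyl-CoA → read fluorescence 0 and 20 min. Primary qHTS; fluorescent artifacts likely.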
# USP1 inh – Inhibitors of USP1/UAF1: Primary Screen; recombinant USP1/UAF1, Ub-Rhodamine cleavage fluorescence; Potency, µM (series often up to 57.1 µM), without a hit: top-dose activity change, negative = inhibition, usual class: inhibitors; 390,000 compounds, 0.23% hits; note: % is set by controls: 0 for no effect and ±100 for the full control effect; nearly all actives have a fitted effect of over 60% in size
#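 Step one: compound is pinned into 1nM USP1/UAF1 in HEPES pH 7.8 buffer with TCEP. Step two: 15 min room-temperature incubation. Step three: Ub-Rho (150nM final) starts cleavage, tracked by fluorescence over six one-minute reads.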
# PLK1 PBD inh – qHTS for Inhibitors of PLK1-PDB (polo-like kinase 1 - polo-box domain): Primary Screen; Plk1 PBD binding of FITC phosphopeptide, fluorescence polarization; 360,000 compounds, 2.8% hits; AID 720504, 2013; Potency, µM, without a hit: max response, negative = inhibition, most hits filed as inhibitors; note: series mostly up to about 57 µM; % is set by controls: 0 for no effect and ±100 for the full control effect; nearly all actives have a fitted effect of over 65% in size
# VDR inh – Inhibitors of the vitamin D receptor (VDR): qHTS. Vitamin D3 receptor (Homo sapiens), P11473. VDR-SRC2-3 peptide fluorescence polarization, 2 h. Potency, µM, for the others: max response, negative = inhibition, hits mostly inhibitors. 400,000 compounds, 0.93% hits. AID 504847, 2011; note: % is set by controls: 0 for no effect and ±100 for the full control effect
#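 After 23 nl compound addition and a short centrifugation, plates sat for 2 hours at ambient temperature; polarization of fluorescence then indicated loss of VDR binding to peptide SRC2-3.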
# * = called active by the depositor; i = inactive; ? = inconclusive; nt = no result shown; [ ] = dose if it differs, or a comment. Unless noted, calls come from the whole dose curve; as a rule, active = well fitted curve in the direction sought with a large enough effect; inconclusive = small, poorly fitted or top-dose-only effect, or another doubt; inactive = no such curve, though single readings can be large; an effect the other way counts as inactive or inconclusive. Potency is the fitted concentration of half-maximal effect.
SMILES,TSG101-PTAP inh,KAT2A inh,USP1 inh,PLK1 PBD inh,VDR inh
CN(C)c1ccc(C=c2c3ccccc3n3c2cc(-c2ccccc2)[n+]3C)cc1,0%,nt,18µM*,-1%,-15%
CN(c1ccc(Cl)cc1)c1cc(=O)n(C)c2ccccc12,-6%,-1%,-19%,-13%,-3%
CCCCN1C(C(=O)c2ccccc2)=C(OC(C)=O)c2ccccc2S1(=O)=O,nt,-17%,-5%,nt,?
Cc1ccc(C(=O)NCC(=O)OCC(=O)NCCc2ccccc2)s1,-1%,-4%,-10%,27µM*,-18%
N=c1n(CCN2CCCC2)c2ccccc2n1CC(O)c1ccc(Cl)c(Cl)c1 (stereo unspecified),-2%,16%,-8%,24µM*,13%
S=c1[nH]cc(-c2ccccc2)n1-c1ccccc1,-3%,3.5µM*,-4%,-18%,-3%
Cc1c(C(=O)O)[nH]c2ccc([N+](=O)[O-])cc12,-3%,-13%,?,?,-6%
Nc1ccc(CNc2ncn[nH]2)cc1,-6%,-6%,-20%,24µM*,?
CCOCc1nnc(NC(=O)COc2ccc3c(c2)OCO3)s1,0%,-8%,-1%,-29%,-13%
c1ccc(-c2nn3c(Cn4nnc5ccccc54)nnc3s2)nc1,-16%,-26%,-8%,27µM*,-15%
CN1CCCc2cc(C=O)ccc21,-7%,-16%,-14%,?,6%
CCC(C)c1ccc(-n2c(=O)c3ccccc3n3c(=S)[nH]nc23)cc1 (stereo unspecified),0%,0%,-20%,21µM*,-16%
COC(=O)CCC(=O)OC1(C)C(=O)C2=CN(C3CC3)C(c3ccc(OC)cc3)=CC2=C(Br)C1=O (stereo unspecified),-8%,nt,22µM*,27µM*,?
COc1cc(C=C(C#N)C(=O)c2ccccc2)cc(OC)c1OC,nt,nt,nt,3.8µM*,nt
COc1ccc(C2C=C(C34CC5CC(CC(C5)C3)C4)NC(=S)N2)cc1 (stereo unspecified),-4%,-9%,-17%,12µM*,?
CC(=O)c1cccc(NC(=O)C(Cc2ccccc2)NS(=O)(=O)c2ccc(Br)s2)c1 (stereo unspecified),nt,0%,-13%,nt,-23%
O=C(NCCS(=O)(=O)c1ccc(Cl)cc1)c1ccc(F)cc1,0%,-1%,-23%,21µM*,?
O=[N+]([O-])c1ccc(SCCc2ccccn2)cc1,-2%,-3%,4%,17µM*,-11%
Cc1ccc2oc(Nc3nc(C)c(C)c(C)n3)nc2c1,1%,2%,-7%,-5%,-21%
Cc1ccc(CN(C(=O)COc2ccc(C)c(C)c2)C2CCS(=O)(=O)C2)o1 (stereo unspecified),-6%,1%,-15%,27µM*,-27%
CCCCN(CC)CCCNC(=O)c1c(C)oc2ncnc(N3CCOCC3)c12,nt,-18%,-4%,nt,2%
CCN(CC)c1sc(S(=O)(=O)c2ccccc2)nc1S(=O)(=O)c1ccc(C)cc1,nt,-8%,?,nt,-2%
CCOc1ccc(NC(=O)Cn2cc(C(=O)c3ccc(OC)cc3)c(=O)c3cc4c(cc32)OCO4)cc1,nt,2%,-29%,nt,-14%
c1cncc(CNc2cc(-c3ccoc3)ncn2)c1,nt,-7%,nt,nt,22µM*
CC(/C=N/NC(=O)CSc1n[nH]c(=O)[nH]c1=O)=C\c1ccccc1,-3%,0%,-9%,1%,13%
SMILES,TSG101-PTAP inh,KAT2A inh,USP1 inh,PLK1 PBD inh,VDR inh
Cc1cc(NCCCCO)n2c(nc3ccccc32)c1C#N,-3%,-10%,-11%,-8%,21%
O=C(O)Cc1sc(N/N=C\c2ccccc2)nc1-c1ccccc1,-3%,-26%,-21%,12µM*,9%
CCOc1ccc(N2C(=O)/C(=C/c3ccco3)N(C)C2=S)cc1,-3%,18%,-11%,-8%,-13%
O=C(O)CN1C(=O)/C(=C\c2cccc(OCc3ccc(Cl)cc3)c2)SC1=S,-6%,-12%,?,21µM*,50µM*
Cc1ccc(-c2nc(S(=O)(=O)c3ccc(F)cc3)c(SCC(=O)NCC3CCCO3)o2)cc1 (stereo unspecified),-1%,-2%,-22%,19µM*,-20%
Cc1ccc(NC(=O)CN(C)C(=O)Cc2c(Cl)cccc2Cl)cc1,-5%,-7%,-7%,-2%,-6%
Cc1cccc(CNc2nc(-c3ccoc3)nc3ccccc23)c1,nt,-9%,nt,nt,?
Cc1ccc(OCCOCCOc2cccc3cccnc23)c(Br)c1,0%,-3%,-15%,27µM*,i
COC(=O)CCCCCN1C(=O)/C(=C\c2ccncc2)SC1=S,-4%,-14%,-10%,-24%,79µM*
Cc1nc(SCc2ccc(OCCC(C)C)cc2)n[nH]1,-6%,-2%,-19%,-6%,20%
Cc1cccc(-c2nsc(SCC(=O)NCC3CCCO3)n2)c1 (stereo unspecified),1%,-3%,-1%,8.4µM*,-5%
O=C(O)c1cc(O)c2c(c1)[C@@H]([C@H]1c3cc(C(=O)O)cc(O)c3C(=O)c3c(O[C@@H]4O[C@H](CO)[C@@H](O)[C@H](O)[C@H]4O)cccc31)c1cccc(OC3O[C@H](CO)[C@@H](O)[C@H](O)[C@H]3O)c1C2=O (stereo partly specified),-3%,0.5µM*,5.6µM*,0.84µM*,-29%
CCCCN1C(=O)/C(=C2\SC(N3CCOCC3)=NC2=O)c2ccccc21,-1%,0%,-15%,-7%,-9%
O=C(Nc1cccc(C(=O)O)c1)/C(=C\c1ccc2c(c1)OCO2)NC(=O)c1ccccc1Br,nt,nt,7%,-12%,nt
CN1CCN(c2ncc3nc(-c4cc(F)cc(F)c4)c(=O)n(Cc4cccs4)c3n2)CC1,nt,-5%,nt,nt,1%
O=C(Oc1ccccc1)N1CCC[C@@]2(CCN(c3ncccn3)C2)C1,nt,-2%,nt,nt,-8%
Cc1cc(O)ccc1Nc1nc(-c2cccs2)cs1,-5%,-15%,?,-27%,0%
